# Bioassay records as filed in PubChem BioAssay.
# The sample as a whole holds a higher share of hits than the screen did.
# IL1B secr inh: inflammasome signaling inhibition, IL-1 beta readout; actives 4.7% (n = 360,000); THP-1 LPS/ATP IL-1B secretion, AlphaLISA, 16 h; active compounds read low; activity change, % at 57.5 µM; in the data active = activity change below about -50%; inconclusive = mostly about -30% to -49%
#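 THP-1 cells pretreated 1 hr with compounds (up to 57.5 uM final), then stimulated with LPS (250 ng/mL final) plus ATP (1.25 mM final); secreted IL-1B measured by AlphaLISA after 16 hr, decreased signal indicating inhibition.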
# DT40 TDP1 no CPT: qHTS for Inhibitors of human tyrosyl-DNA phosphodiesterase 1 (TDP1): qHTS in cells in absence of CPT. DT40 Tdp1-/- hTDP1 cells, no CPT, ATP luminescence, 48 h. Potency, µM (series often up to 46.2 µM), without a hit: top-dose activity change, negative = growth inhibition, most hits filed as inhibitors. actives 15% (n = 420,000); also: potency is read from the fitted curve at half-maximal effect; nearly all actives have a fitted effect of over 55% in size
#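 DT40 Tdp1-/-;hTDP1 cells, no CPT (DMSO vehicle only), 400 cells/well; compounds pin-transferred; ≥48 hr, 37 °C; CellTiter-Glo 30 min RT dark, luminescence read.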
# ALOX12 inh: ALOX12 (human) lipoxygenase inhibition | purified 12hLO, xylenol orange hydroperoxide absorbance | Potency, µM (top dose mostly 108 µM), for the others: at the highest dose activity change, negative = inhibition, hits mostly inhibitors | actives 1.1% (n = 580,000) | AID 1671190; also: potency is read from the fitted curve at half-maximal effect
# Target sequence (P18054 whole entry, looked up): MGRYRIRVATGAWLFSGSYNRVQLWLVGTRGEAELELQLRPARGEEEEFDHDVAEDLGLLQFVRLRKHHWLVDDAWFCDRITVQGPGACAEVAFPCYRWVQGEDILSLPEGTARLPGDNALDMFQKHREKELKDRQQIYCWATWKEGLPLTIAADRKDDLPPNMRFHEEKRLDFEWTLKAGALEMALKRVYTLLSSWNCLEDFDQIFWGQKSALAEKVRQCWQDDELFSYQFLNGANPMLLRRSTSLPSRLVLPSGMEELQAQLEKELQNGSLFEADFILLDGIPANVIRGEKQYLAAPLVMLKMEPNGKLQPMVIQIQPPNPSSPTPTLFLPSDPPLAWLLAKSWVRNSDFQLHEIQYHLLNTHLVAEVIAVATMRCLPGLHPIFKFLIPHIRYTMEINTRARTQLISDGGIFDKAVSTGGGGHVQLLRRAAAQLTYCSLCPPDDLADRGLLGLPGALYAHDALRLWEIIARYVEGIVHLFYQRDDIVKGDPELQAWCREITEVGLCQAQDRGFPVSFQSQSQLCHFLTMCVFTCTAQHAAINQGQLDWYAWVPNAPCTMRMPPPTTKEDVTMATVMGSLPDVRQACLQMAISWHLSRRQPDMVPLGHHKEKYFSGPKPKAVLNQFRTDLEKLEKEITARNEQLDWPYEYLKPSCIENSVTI
#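 Purified human 12hLO at 150 nM in 25 mM Hepes, 0.01% Triton X-100, pH 7.0, preincubated 15 min at room temperature with compound. Reaction started with 40 uM arachidonic acid, 30 min at room temperature. Hydroperoxide measured by Fe-xylenol orange, 573/405 nm absorbance ratio.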
# HT1080 IDH1KD tx: kills HT-1080 cells with IDH1 knockdown; actives 2% (n = 360,000); AID 686971; Potency, µM (series often up to 46.1 µM), without a hit: at the top dose activity, negative = toxicity, most hits filed as cytotoxic; HT-1080 IDH1 knockdown viability, ATP luminescence, 48 h;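 also: potency is read from the fitted curve at half-maximal effect; 0% = DMSO wells and -100% = cell-free medium wells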
#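 In this qHTS, HT-1080 cells depleted of IDH1 are exposed for 48 h at 37 °C to compound titrations. Toxicity is scored from CellTiter-Glo luminescence, with DMSO as full viability and medium alone as none.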
# TDP1 cell CPT: growth inhibition of DT40 Tdp1-/-;hTDP1 cells with camptothecin (screen for TDP1 inhibitors). chicken DT40 Tdp1-/-;hTDP1 cells + 20 nM CPT, ATP luminescence, 48 h. Potency, µM (highest dose often 46.2 µM), inactives show top-dose activity change, negative = growth inhibition, most hits filed as inhibitors. AID 686979. actives 12% (n = 420,000); also: potency is read from the fitted curve at half-maximal effect; nearly all actives have a fitted effect of over 55% in size
#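 Chicken DT40 Tdp1-/- cells stably complemented with human TDP1 were seeded at 400 cells/well in medium containing 20 nM camptothecin, exposed to pin-transferred compounds, and grown at 37 °C for at least 48 hr. Viability was read as ATP luminescence.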
# HT1080NT lethal: kills 2HG-producing HT-1080-NT fibrosarcoma cells. HT-1080-NT fibrosarcoma viability, CellTiter-Glo ATP luminescence, 48 h. actives 1.6% (n = 360,000). Potency, µM (top dose mostly 46.1 µM), without a hit: top-dose activity, negative = less viability, hits mostly cytotoxic;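 also: NT is the 2HG producing partner of a matched IDH1 knockdown line; potency is read from the fitted curve at half-maximal effect; 0% = DMSO-treated cells and -100% = media-only wells without cells; nearly all actives have a fitted effect of over 55% in size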
#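 Viability of the 2HG-overproducing fibrosarcoma line after 48 hours of compound exposure at 37 degrees C was determined by luminescence with CellTiter-Glo, and concentration-effect curves were then fitted and categorized.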
# * hit, by the source's call; i = inactive; ? = inconclusive; nt = not tested or not shown; [ ] = dose if it differs, or a comment. Unless noted, calls follow the shape of the dose curve; as a rule, active = well fitted curve in the direction sought with a large enough effect; inconclusive = small, poorly fitted or top-dose-only effect, or another doubt; inactive = no such curve, though single readings can be large; an effect the other way counts as inactive or inconclusive. Unless noted, % is scaled to controls: 0 for no effect and ±100 for the full control effect.
SMILES,IL1B secr inh,DT40 TDP1 no CPT,ALOX12 inh,HT1080 IDH1KD tx,TDP1 cell CPT,HT1080NT lethal
CCCN(CCC)C(=O)Cn1c(=O)n(-c2cccc(C)c2)c(=O)c2c1c1cc(OC)ccc1n2C,nt,23µM*,0%,nt,15µM*,nt
O=C(O)c1cccc(N2C(=O)CSC2c2ccccc2)c1 (stereo not drawn),5,-7%,i,23%,-7%,10%
CN(Cc1ccc(Br)cc1)CC(O)COc1cccc(Br)c1 (stereo not drawn),-93*,?,0.89µM*,?,?,?
COc1ccc(NC(=O)CN2CCN(Cc3ccccc3)CC2)cc1,3,-1%,-1%,8%,7%,5%
O[C@H]1C[C@H](c2ccccc2)N(Cc2cccs2)C[C@@H]1n1cc(-c2ccc(F)cc2)nn1,-79*,23µM*,35µM*,18µM*,23µM*,23µM*
Cc1ccc2c(Cl)c(C(=O)NCc3cccnc3)sc2c1,-21,-10%,-5%,1%,-29%,-2%
O=C1c2ccccc2[C@@H]2C[C@@H](O)[C@H](Nc3ccccc3)CCN12,40,-11%,-7%,1%,13%,1%
COc1ccc2[nH]c(=O)c(CN(Cc3cccs3)Cc3nnnn3Cc3ccccc3)cc2c1,-26,?,0%,?,?,-13%
Cc1ccc(-c2cc(NC=O)c3ncc(-c4cnn(C)c4)n3c2)cc1,-51*,3.7µM*,?,?,4.1µM*,?
O=C(C1NCCc2[nH]cnc21)N1CCC(c2nc(-c3ccccc3)no2)CC1 (stereo not drawn),nt,nt,10%,nt,nt,nt
CCNC(=O)[C@@H]1C[C@H](NC(=O)Cc2ccccc2C)CN1C1CCCC1,nt,nt,57%,nt,nt,nt
COCCNC(=O)C1CCCN(C(=O)COc2ccc(Cl)cc2Cl)CC1 (stereo not drawn),-7,-14%,-3%,17%,-11%,27%
COc1cc(/C=C/c2ccc3cccc([N+](=O)[O-])c3n2)ccc1OCC#N,-13,3.7µM*,?,-28%,5.8µM*,-20%
COc1ccc(O)c(C(=O)c2cnn(-c3ccc(Cl)cc3)c2)c1,-19,-8%,-27%,-14%,2%,-2%
CCN1C(=O)c2ccccc2S(=O)c2ccc(C(=O)N3CCN(c4cccc(C)c4)C(C)C3)cc21 (stereo not drawn),nt,16µM*,?,nt,?,nt
Cc1ccc(C)c(NC(=S)N=Nc2c(O)n(C)c3ccc(S(=O)(=O)N4CCOCC4)cc23)c1,7,2.9µM*,-14%,?,4.1µM*,-29%
CCOC(=O)CN1CCCc2nc(C)c(C)cc21,nt,nt,-12%,nt,nt,nt
CC(C)(C)OC(=O)N1CCC(c2c(C(=O)NC3CC3)cnn2-c2ccc(Cl)cc2)CC1,16,-16%,5%,-4%,?,5%
COCOc1ccc(/C=C2/Oc3cc(OCOC)cc(OCOC)c3C2=O)c(OCOC)c1,-12,23µM*,nt,2%,13µM*,-1%
COC(=O)c1c(-c2cccs2)csc1NC(=O)c1ccc(Cl)cc1,nt,-62%,-25%,nt,16µM*,nt
Cc1nc(-c2c(-c3ccc(O)cc3O)noc2C(F)(F)F)cs1,13,16µM*,0%,-14%,18µM*,-11%
COc1ccc(C(C)=O)cc1COc1cccnc1[N+](=O)[O-],-2,16µM*,-10%,?,?,-20%
COCc1ccc(C(=O)NCc2cc3n(n2)CCCN(CC(C)C)C3)o1,nt,nt,58%,nt,nt,nt
O=[S+]([O-])(c1cccc(C(F)(F)F)c1)N1CCC2(CC(c3cccnc3)=NO2)C1 (stereo not drawn),nt,nt,-1%[6.33 µM],nt,nt,nt
CCCOc1ccc(C(=O)NNC(=S)NC(=O)CC)cc1,55,2.6µM*,?,10µM*,4.6µM*,?
SMILES,IL1B secr inh,DT40 TDP1 no CPT,ALOX12 inh,HT1080 IDH1KD tx,TDP1 cell CPT,HT1080NT lethal
Cc1cc(C)c(S(=O)(=O)N2CCOC2CNC(=O)C(=O)NCCc2c[nH]c3ccccc23)c(C)c1 (stereo not drawn),-8,18µM*,4%,-4%,26µM*,-16%
CN1CC2(CCN(Cc3cccs3)CC2)CC(c2ccccc2)C1=O (stereo not drawn),nt,nt,13%,nt,nt,nt
CCN1C(=O)[C@@H]2[C@@H](c3ccc(-c4ccc(Cl)c(Cl)c4)cc3)N3CCCC[C@@]3(C(=O)OC)[C@@H]2C1=O,-3,16µM*,5%,3%,18µM*,10%
CCOC(=O)N(C)c1c(CC)nc2c(OCc3ccc(Cl)cc3Cl)cccn12,0,23µM*,-27%,?,?,?
COc1ccc(-c2cc(C(F)(F)F)nc(-n3ccnc3C)n2)cc1,0,21µM*,-2%,-2%,?,-1%
COc1ccc(-n2c(SCC(=O)NC3CCCCC3)nc3c([nH]c4ccccc43)c2=O)cc1,nt,21µM*,-7%,nt,?,nt
CCOC(=O)c1ccc(N2C(=O)c3n[nH]c(-c4ccco4)c3C2c2ccc(C)cc2)cc1 (stereo not drawn),nt,10µM*,?,nt,26µM*,nt
COc1cc(/C=N/NC(=O)c2sc(N)c(C#N)c2C)cc(Br)c1O,-77*,?,i,9%,-29%,19%
O=C(N/N=C/c1ccncc1)c1cccc([N+](=O)[O-])c1,nt,nt,1%,nt,nt,nt
CCCCCOc1ccc(C(=O)N(Cc2ccco2)C2CCS(=O)(=O)C2)cc1 (stereo not drawn),3,?,-3%,-18%,?,-5%
O=Cc1cccn1C(Cc1ccccc1)C(=O)O (stereo not drawn),nt,nt,-3%,nt,nt,nt
CCC1(C)CC(CCNS(=O)(=O)c2ccc(C)cc2)(c2ccc(C)cc2)CCO1 (stereo not drawn),-9,29µM*,?,?,18µM*,?
O=C(NCCC1CCCCN1S(=O)(=O)c1cccs1)C(=O)Nc1cccc(F)c1 (stereo not drawn),8,15µM*,-10%,-11%,23µM*,2%
COc1cccc(C(=O)c2sc(NC(C)C)nc2N)c1,-107*,?,-21%,?,?,-24%
COc1ccc(NC(=O)N2CCN(S(C)(=O)=O)CC2)cc1OC,16,-9%,-18%,-2%,-4%,-5%
Cc1cc(NC(=O)N2CCN(C(=O)c3nsc4ccccc34)CC2)ccc1Br,nt,nt,8%,nt,nt,nt
Cc1cccc(OCC(=O)N2C[C@@H](CO)[C@H](c3nc(C4CC4)no3)C2)c1,nt,nt,32%,nt,nt,nt
Cc1ccc(C)c(N2CCN(c3nnnn3-c3ccccc3)CC2)c1,29,?,488%,?,?,?
CCCCC[C@H](O)/C=C/C1C(=O)C=C[C@H]1C/C=C\CCCC(=O)OC (stereo partly drawn),-102*,7.3µM*,?,?,5.8µM*,?
CCCCCn1c(CNC(C)=O)nc2ccccc21,6,?,23%,-5%,?,2%
